Values without a mark were called inactive. Inconclusive results are not listed. The source made the active and inactive calls. Unless noted, the call rests on the fitted dose curve; in most records, active means well fitted curve in either direction with a large enough effect (not every such curve was filed as active); inconclusive means small, poorly fitted or top-dose-only effect, or another doubt; inactive means flat fitted curve, though single readings scatter.
Key:
[1] = biological target: Lysosomal acid glucosylceramidase (Homo sapiens) (UniProt P04062); test: Glucocerebrosidase-p2 (AID 348; in the data active means potency below about 10 µM; further: potency means the concentration at half of the fitted maximal effect); details: purified GBA, blue fluorogenic substrate, 40 min
Chain of Lysosomal acid glucosylceramidase (Homo sapiens) (P04062 whole entry, looked up): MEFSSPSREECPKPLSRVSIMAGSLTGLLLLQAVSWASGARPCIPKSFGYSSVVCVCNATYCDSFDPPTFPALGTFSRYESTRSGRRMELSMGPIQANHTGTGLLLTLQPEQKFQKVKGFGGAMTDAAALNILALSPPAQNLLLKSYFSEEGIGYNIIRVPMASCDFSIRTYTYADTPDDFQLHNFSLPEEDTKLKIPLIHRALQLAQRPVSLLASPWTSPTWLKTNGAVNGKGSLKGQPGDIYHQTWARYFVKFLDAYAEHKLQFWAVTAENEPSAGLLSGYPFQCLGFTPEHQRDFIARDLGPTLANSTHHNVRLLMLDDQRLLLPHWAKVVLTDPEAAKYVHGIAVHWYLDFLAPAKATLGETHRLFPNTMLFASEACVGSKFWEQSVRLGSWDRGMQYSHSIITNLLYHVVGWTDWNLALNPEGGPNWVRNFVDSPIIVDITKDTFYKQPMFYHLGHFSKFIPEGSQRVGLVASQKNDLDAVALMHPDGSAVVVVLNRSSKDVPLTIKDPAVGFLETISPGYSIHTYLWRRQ
Summary of the method: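 Compounds titrated from 0.6 nM upwards against 0.2 nM enzyme in pH 5.9 citric acid/KH2PO4, taurocholate, tween-20; blue fluorogenic substrate 80 uM, 40 min room temperature, stopped and read Ex 365/Em 440 for AC50.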

[2] = AP1 Signaling Pathway (AID 357); details: ME-180 AP-1-bla reporter, EGF-induced, beta-lactamase ratio, 5 h; at 7.69 µM (top of the series) unless noted;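 further: ME-180 reporter cells stimulated with EGF at its EC50 level; on the % scale 0 is the no-effect control and ±100 the full control effect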
Summary of the method: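 Read-out was the 460nm/530nm emission ratio (excitation 405nm) after CCF4 loading for 2.5 hours at room temperature. Cells carried an AP-1-driven beta-lactamase reporter, were stimulated with EC50 EGF plus compound for 5 hours, and AC50 values came from titrations.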

[3] = biological target: Cytochrome P450 1A2 (Homo sapiens) (UniProt P05177); test: p450-cyp1a2 (AID 410; calls by dose curve; further: potency means the concentration at half of the fitted maximal effect;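 on activity change, negative = inhibition: -100% = full effect of reference inhibitor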); details: recombinant CYP1A2, luciferin-ME demethylation, luminescence; series mostly up to 11.4 µM
Chain of Cytochrome P450 1A2 (Homo sapiens) (P05177 whole entry, looked up): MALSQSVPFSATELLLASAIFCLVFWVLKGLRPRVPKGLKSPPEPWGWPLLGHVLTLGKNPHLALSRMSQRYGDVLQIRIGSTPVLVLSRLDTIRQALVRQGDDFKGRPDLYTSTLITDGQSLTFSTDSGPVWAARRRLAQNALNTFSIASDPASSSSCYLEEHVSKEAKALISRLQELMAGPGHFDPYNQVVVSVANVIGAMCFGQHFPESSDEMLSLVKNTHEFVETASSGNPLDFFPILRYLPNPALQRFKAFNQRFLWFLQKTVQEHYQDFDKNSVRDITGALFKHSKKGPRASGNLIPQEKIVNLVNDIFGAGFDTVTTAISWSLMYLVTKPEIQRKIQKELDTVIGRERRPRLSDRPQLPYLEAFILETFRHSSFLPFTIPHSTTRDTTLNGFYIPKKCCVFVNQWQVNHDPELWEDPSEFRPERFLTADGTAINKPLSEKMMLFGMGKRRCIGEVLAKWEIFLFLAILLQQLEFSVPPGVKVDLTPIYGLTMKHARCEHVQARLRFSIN
Summary of the method: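 Inhibition was calculated relative to 57 uM furafylline (full inhibition). The reaction used human CYP1A2 at 20nM with Luciferin-ME at its Km, 100uM, driven by an NADPH-regenerating system for 60 min at room temperature.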

[4] = NFAT Signaling Pathway (AID 444); details: Jurkat NFAT-bla M1, carbachol, beta-lactamase ratio, 5 h; at 7.69 µM (top of the series) unless noted;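 further: carbachol stimulus at about its EC50 of 1 µM final; on the % scale 0 is the no-effect control and ±100 the full control effect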
Summary of the method: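 Jurkat cells carrying an NFAT-driven β-lactamase reporter and co-transfected muscarinic M1 receptor were treated with compound plus carbachol (1 uM final, an EC50 level) for 5 h at 37 °C. CCF4 loading followed for 1 h at RT; 460/530 nm ratio gave %activity.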

[5] = Stat Signaling Pathway (AID 446); details: ME-180 SIE beta-lactamase reporter, IL-6 stimulated, 5 h; at 7.69 µM (top of the series) unless noted;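 further: ME-180 cervical cancer cells given 40 pM IL-6 alongside compound; SIE-controlled beta-lactamase reporter measured as 460/530 nm FRET emission ratio; on the % scale 0 is the no-effect control and ±100 the full control effect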
Summary of the method: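 IL-6/STAT signaling read in ME-180 cells via an SIE beta-lactamase reporter. Stimulus was 40 pM IL-6 (its AC50) for 5 hrs, so both activation and inhibition register.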

[6] = biological target: Glucocorticoid receptor (Homo sapiens) (UniProt P04150); test: GR-GFP Redistribution (AID 450;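 active means compounds whose dose series gives a full or clear partial fitted curve of increased nuclear translocation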; further: potency means the concentration at half of the fitted maximal effect); details: U2OS GR-GFP nuclear translocation, laser cytometry, 2 h
Chain of Glucocorticoid receptor (Homo sapiens) (P04150 whole entry, looked up, the tested form may be a part): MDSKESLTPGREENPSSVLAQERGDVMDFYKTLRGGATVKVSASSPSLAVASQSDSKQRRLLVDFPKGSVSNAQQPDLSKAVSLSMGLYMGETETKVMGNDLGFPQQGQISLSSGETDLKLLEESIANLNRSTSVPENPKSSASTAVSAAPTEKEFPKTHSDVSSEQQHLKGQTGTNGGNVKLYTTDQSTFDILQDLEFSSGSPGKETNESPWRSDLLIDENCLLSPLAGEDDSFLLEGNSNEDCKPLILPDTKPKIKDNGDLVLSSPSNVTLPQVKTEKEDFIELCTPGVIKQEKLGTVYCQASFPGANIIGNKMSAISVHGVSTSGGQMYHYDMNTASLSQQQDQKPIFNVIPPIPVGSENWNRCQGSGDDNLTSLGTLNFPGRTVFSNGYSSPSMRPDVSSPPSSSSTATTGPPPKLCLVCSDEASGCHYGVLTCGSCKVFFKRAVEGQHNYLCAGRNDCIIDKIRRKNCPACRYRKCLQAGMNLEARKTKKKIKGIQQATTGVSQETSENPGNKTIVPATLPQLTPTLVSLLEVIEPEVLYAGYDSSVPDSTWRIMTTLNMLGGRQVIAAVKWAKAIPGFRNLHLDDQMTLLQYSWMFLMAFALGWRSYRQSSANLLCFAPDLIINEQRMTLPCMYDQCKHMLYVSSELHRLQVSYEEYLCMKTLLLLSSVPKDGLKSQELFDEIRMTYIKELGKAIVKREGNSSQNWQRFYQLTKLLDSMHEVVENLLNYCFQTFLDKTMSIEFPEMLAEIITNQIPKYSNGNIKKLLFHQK

[7] = biological target: Glucocorticoid receptor (Homo sapiens) (UniProt P04150); test: GR-EFC Redistribution (AID 451; calls by dose curve; further: potency means the concentration at half of the fitted maximal effect); details: CHO-K1 GR-EFC translocation, beta-gal luminescence, 2 h
Summary of the method: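 CHO-K1 cells stably expressing nuclear-localized β-gal enzyme acceptor and GR fused C-terminally to the enzyme donor fragment; ligand-driven nuclear translocation restores β-gal by complementation. Compounds titrated up to 46 uM final, 2 h at 37 °C; luminescence read.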

[8] = biological target: Mitogen-activated protein kinase 10 (Mus musculus) (UniProt Q61831); test: JNK3 AlphaScreen Assay (AID 530); details: JNK3 lysate, c-Jun phosphorylation; series mostly up to 11.4 µM;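 further: kinase came from lysate of stimulated human HepG2 cells; signal reports phosphorylation of biotinylated GST-cJun 1-79 at Ser73 with 10 µM ATP; on the % scale 0 is the no-effect control and ±100 the full control effect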
Summary of the method: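 JNK3 came from HepG2 lysates pre-activated with IL-1beta and TNF-alpha and phosphorylated biotinylated GST-cJun (1-79) at 10 uM ATP, pH 7.6, room temperature. Compounds were titrated. AlphaScreen signal used anti-phospho-cJun (Ser73) antibody.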

[9] = biological target: 3',5'-cyclic-AMP phosphodiesterase 4B (Homo sapiens) (UniProt Q07343); test: qHTS Assay for Inhibitors of PDE-IV (AID 607; active means well fitted activation curve with a large enough effect in the main read-out, with a control signal flat, not every such curve was filed as active; further: % of control where 0% means no effect); details: HEK293 ACTOne CNG channel cells, membrane potential fluorescence; series mostly up to 22.9 µM
Chain of 3',5'-cyclic-AMP phosphodiesterase 4B (Homo sapiens) (Q07343 whole entry, looked up): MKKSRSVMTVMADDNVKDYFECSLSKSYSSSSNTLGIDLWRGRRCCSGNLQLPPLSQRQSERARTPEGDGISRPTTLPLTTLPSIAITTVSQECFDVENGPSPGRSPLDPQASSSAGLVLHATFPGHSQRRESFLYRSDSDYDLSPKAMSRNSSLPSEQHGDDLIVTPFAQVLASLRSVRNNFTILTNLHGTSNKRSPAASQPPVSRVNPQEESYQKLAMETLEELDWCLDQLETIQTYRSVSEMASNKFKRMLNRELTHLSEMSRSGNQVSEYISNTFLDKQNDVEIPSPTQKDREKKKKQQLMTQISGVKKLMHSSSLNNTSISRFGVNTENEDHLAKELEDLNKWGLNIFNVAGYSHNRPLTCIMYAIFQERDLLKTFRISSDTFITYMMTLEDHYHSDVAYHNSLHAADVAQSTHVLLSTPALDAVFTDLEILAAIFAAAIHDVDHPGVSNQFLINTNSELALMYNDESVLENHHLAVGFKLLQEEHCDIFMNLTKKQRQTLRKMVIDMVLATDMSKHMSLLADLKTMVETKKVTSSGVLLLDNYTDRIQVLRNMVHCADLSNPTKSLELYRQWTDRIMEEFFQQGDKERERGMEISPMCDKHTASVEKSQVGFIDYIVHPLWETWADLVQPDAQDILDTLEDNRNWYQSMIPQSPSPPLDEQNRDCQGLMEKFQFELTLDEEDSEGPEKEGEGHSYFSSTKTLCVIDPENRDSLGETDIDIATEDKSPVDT
Summary of the method: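 Live HEK293 cells with a modified cyclic nucleotide-gated (CNG) channel report intracellular cAMP via membrane-potential dye fluorescence (ex 535/em 590 nm). Endogenous PDE-IV was targeted. Compounds were tested at up to 22.9 uM final; RO 20-1724 100 uM served as control.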

[10] = qHTS Assay for Identification of Small Molecule Agonists for Hypoxia Response Element Signaling Pathway (AID 914; active means well fitted activation curve with a large enough effect in the signal ratio, with a control signal flat, not every such curve was filed as active; the % refers to the signal ratio; further: % of control where 0% means no effect); details: ME-180 (cervical carcinoma) HRE-bla reporter, beta-lactamase ratio, CoCl2, 17 h; activation: hits give high values
Summary of the method: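 Positive modulation of EC50 CoCl2-induced hypoxia response element signaling is measured in ME-180 cells with a beta-lactamase reporter. Compounds are titrated, incubation runs 17 hours, and %Activity derives from the blue/green ratio.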

[11] = biological target: Cytochrome P450 2C19 (Homo sapiens) (UniProt P33261); test: qHTS Assay for Inhibitors and Substrates of Cytochrome P450 2C19 (AID 899; active means well fitted inhibition curve with a large enough effect; further: nearly all actives have a fitted effect of over 60% in size; further: potency means the concentration at half of the fitted maximal effect); details: recombinant CYP2C19, luciferin-H EGE luminescence; series mostly up to 11.4 µM
Chain of Cytochrome P450 2C19 (Homo sapiens) (P33261 whole entry, looked up): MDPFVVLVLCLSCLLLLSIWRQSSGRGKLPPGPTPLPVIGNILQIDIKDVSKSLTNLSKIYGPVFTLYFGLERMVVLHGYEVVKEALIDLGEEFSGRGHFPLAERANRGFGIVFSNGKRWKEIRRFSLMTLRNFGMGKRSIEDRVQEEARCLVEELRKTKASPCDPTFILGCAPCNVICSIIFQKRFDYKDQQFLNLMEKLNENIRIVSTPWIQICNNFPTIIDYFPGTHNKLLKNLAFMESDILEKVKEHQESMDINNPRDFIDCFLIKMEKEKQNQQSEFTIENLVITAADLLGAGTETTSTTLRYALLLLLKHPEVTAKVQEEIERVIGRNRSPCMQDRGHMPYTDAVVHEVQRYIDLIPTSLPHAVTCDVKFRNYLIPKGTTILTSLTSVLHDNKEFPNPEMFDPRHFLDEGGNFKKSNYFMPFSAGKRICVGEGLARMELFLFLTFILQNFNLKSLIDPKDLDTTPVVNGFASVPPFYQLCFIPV
Summary of the method: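 Human CYP2C19 (5nM) with Luciferin-H EGE at 10uM (its KM) in 50mM KPO4 was preincubated with compound for 10 min at 37C. NADPH regeneration started a 60 min 37C reaction. Luciferin was read by luminescence, normalized to 57uM ketoconazole.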

| SMILES | Potency [1] [µM] | activity change, negative = inhibition [2] [%] | Potency [3] | activity change, negative = inhibition [4] [%] | activity, negative = inhibition [5] [%] | Potency [6] [µM] | Potency [7] [µM] | Potency [8] | Potency [9] | activation [10] [%] | Potency [11] | activity change, negative = inhibition [3] |
| --- | --- | --- | --- | --- | --- | --- | --- | --- | --- | --- | --- | --- |
| Cc1c(C(=O)O)nc(/C=C\C(=O)O)[nH]c1=O | > 11.4 | 11.1 | inactive | 3.17 | 21.1 | > 46 | > 9.22 | inactive | inactive | 12.3 | – | – |
| Cn1cnc([N+](=O)[O-])c1Sc1nc(N)nc2c1ncn2Cc1ccccc1 | > 11.4 | 0.181 | 3.16 µM (active) | -1.11 | 1.04 | > 46 | > 9.22 | inactive | inactive | -1.88 | – | – |
| O=C(O)C1(Nc2ccc(Cl)cc2)CCCC1 | > 11.4 | -1.27 | inactive | 7.56 | 5.72 | > 46 | > 9.22 | inactive | inactive | 0.664 | – | – |
| CN(C)Cc1ccc(O)c(CN(C)C)n1 | > 11.4 | 1.16 | inactive | 4.31 | 0.249 | > 46 | > 9.22 | inactive | inactive | 2.88 | – | – |
| CCOC(=O)C(C)(C)[C@H](O)C(C)C | > 11.4 | -4.38 | inactive | 6.94 | -3.53 | > 46 | > 9.22 | inactive | inactive | 11.4 | – | – |
| CC(C)(Oc1ccc(-c2cccc3ccccc23)cc1)C(=O)O | > 11.4 | 2.76 | inactive | -8.87 | 1.48 | > 46 | > 9.22 | inactive | inactive | -19.2 | inactive | – |
| N=C(N)SCCCN | > 11.4 | 2.32 | 6.31 µM (active) | 3.8 | 5.52 | > 46 | > 9.22 | inactive | inactive | – | inactive | – |
| c1ccc2c(CSCc3cccc4ccccc34)cccc2c1 | > 11.4 | 6.44 | 3.98 µM (active) | -28.7 | 17.1 | > 46 | > 9.22 | inactive | inactive | – | 0.126 µM (active) | – |
| C[C@@](N)(/C=C\c1ccccc1)C(=O)O | > 11.4 | -1.95 | inactive | 12 | -3.44 | > 46 | > 9.22 | inactive | inactive | -2.86 | – | – |
| O=C(O)[C@H]([C@H]1NCCS1)N1Cc2ccccc2C1 | > 11.4 | 11 | – | 5.16 | 2.46 | > 46 | > 9.22 | inactive | inactive | 13.9 | – | -13.4% [at 2.29 µM] |
| O=S(=O)(O)c1ccc(-c2nnc(-c3ccccn3)nc2-c2ccc(S(=O)(=O)O)o2)o1 | > 11.4 | 4.23 | inactive | 3.88 | 2.53 | > 46 | > 9.22 | inactive | inactive | 8.26 | – | – |
| Cc1cc(C2(c3cc(C)c(O)c(C(=O)O)c3)OS(=O)(=O)c3ccccc32)cc(C(=O)O)c1O | > 11.4 | -7.31 | inactive | -1.56 | 2.58 | > 46 | > 9.22 | inactive | inactive | -3.84 | – | – |
| NC(=O)Nc1n[nH]c(-c2ccccc2)n1 | > 11.4 | 4.22 | 3.16 µM (active) | -3.57 | 2.91 | > 46 | > 9.22 | inactive | inactive | 12.6 | – | – |
| Nc1nc(-c2cccc([N+](=O)[O-])c2)cc(-c2cc(-c3cccc([N+](=O)[O-])c3)nc(N)n2)n1 | > 11.4 | -0.341 | – | 6.8 | 3.52 | > 46 | > 9.22 | inactive | inactive | 18.2 | – | 0.3% [at 2.29 µM] |

From PubChem BioAssay (NCATS)
